High-throughput results from PubChem.
Sa RN4220 lethal: kills Staphylococcus aureus RN4220. AID 1259311. inhibition, % (no concentration beside the values). hit rate 0.33% among 330,000. S. aureus RN4220 growth, OD600, 16 h; in the data active = inhibition above about 85%;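 also: plate controls were untreated cells for no effect and reference antibiotic for full effect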
Mtb hypoxia rep: reduces hypoxia-regulated biosensor signal in M. tuberculosis. M. tuberculosis hypoxia-regulated fluorescent reporter, fluorescence. fluorescence inhibition, % (no concentration beside the values). hit rate 0.1% among 300,000; in the data active = fluorescence inhibition mostly above about 23%, no sharp cut-off; inactive = mostly below about 17%
Vc quorum ag-1: inducers of Vibrio cholerae quorum light production without autoinducers. hit rate 0.16% among 350,000. activation, % at 18.7 µM. V. cholerae BH1578 lux reporter, luminescence, 6 h; in the data active = activation mostly above about 9.7%, no sharp cut-off
PfHsp40 yeast: restores yeast growth despite PfHsp40 toxicity | S. cerevisiae expressing PfHsp40, growth rescue, ATP luminescence | growth rescue, % at 12.5 µM | hit rate 0.68% among 340,000 | AID 504582; in the data active = growth rescue above about 28%, passing the limit was not always enough;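 also: yeast W303a lacking pdr1 and pdr3 grown in galactose medium; growth measured after three days at 30 °C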
ugtP null kill: kills S. aureus RN4220 lacking UgtP; S. aureus RN4220 ugtP deletion, OD600 growth, 16 h; AID 1259309; hit rate 0.54% among 330,000; growth inhibition, % (concentration not given with the values); in the data active = growth inhibition above about 68%;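 also: plate controls were untreated wells for no effect and antibiotic for full effect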
CCHFV vOTU inh: CCHFV vOTU protease inhibition. Pep-AMC fluorescence. inhibition, % at 11.5 µM. hit rate 0.55% among 370,000. AID 651958; in the data active = inhibition above about 30%; also: 0% = vehicle wells with enzyme and 100% = no enzyme wells
Vc quorum ag-2: inducers of V. cholerae quorum light production without autoinducers; activation, % at 50 µM; shares compounds with Vc quorum ag-1; 620 tested, under 10 active; V. cholerae BH1578 lux reporter, luminescence, 6 h; call rule not given here
HeLa 24h tox: cytotoxicity in HeLa cells at 24 hours | shares compounds with Vc quorum ag-1 | HeLa viability, CellTiter-Glo ATP luminescence | activity change, negative = cytotoxicity, % at 35 µM | 25 tested, under 10 active | AID 624140;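 active = signal drop with fitted half-maximal concentration at or below twice the highest valid dose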
An asterisk follows results filed as active. Most compounds without a hit are left out; they make up all but 1.7% or so of the library.

Screening Cc1nc2ccccc2n1N=Cc1ccc([N+](=O)[O-])o1 returned Sa RN4220 lethal 101* and ugtP null kill 100*.
Oc1c(C=C2N=c3ccccc3=N2)sc(=S)n1-c1ccccc1 was read as Sa RN4220 lethal -5, Mtb hypoxia rep -7, Vc quorum ag-1 inactive, PfHsp40 yeast 1, ugtP null kill -9 and CCHFV vOTU inh -11.
Screening CCOC(=O)c1c(NC(=O)COC(=O)Cc2c[nH]c3ccccc23)sc(C(=O)N(C)C)c1C returned Sa RN4220 lethal 2, Mtb hypoxia rep 7, Vc quorum ag-1 12, PfHsp40 yeast 0, ugtP null kill -15, CCHFV vOTU inh 4 and Vc quorum ag-2 0.
Screening CCOC(=O)c1cnc(SCC(=O)OCC(=O)NC2CCS(=O)(=O)C2)nc1N (stereo not given) returned Sa RN4220 lethal -3, Mtb hypoxia rep 0, Vc quorum ag-1 32*, PfHsp40 yeast -1, ugtP null kill -3, CCHFV vOTU inh 8 and Vc quorum ag-2 1.
Cn1cc(C=NNC(=O)c2cc3cc(Br)ccc3o2)c2ccccc21 was read as Sa RN4220 lethal 3, Mtb hypoxia rep -7 and ugtP null kill 2.
Screening CCCOc1cc(C)c(S(=O)(=O)NCCOC)cc1C returned Sa RN4220 lethal 2, Mtb hypoxia rep 4, Vc quorum ag-1 14, PfHsp40 yeast 2, ugtP null kill -3, CCHFV vOTU inh 5 and Vc quorum ag-2 0.
`C=C(C)CNC(=S)NNC(=O)CCn1c2cc(Cl)ccc2c2ccc(Cl)cc21` gave Sa RN4220 lethal 7, Mtb hypoxia rep -4, Vc quorum ag-1 0, PfHsp40 yeast 3, ugtP null kill -18 and CCHFV vOTU inh -8.
Screening COc1cccc(CNC(=O)COC(=O)CN(C)S(=O)(=O)c2ccc(NC(C)=O)cc2)c1 returned Sa RN4220 lethal 3, Mtb hypoxia rep 4, Vc quorum ag-1 12, PfHsp40 yeast -1, ugtP null kill 11, CCHFV vOTU inh -6 and Vc quorum ag-2 0.
For CC(C)C[C@@H]1CN=C(N)N1C[C@@H]1CCCN1C[C@H](C)N1C[C@@H](Cc2ccccc2)N(CCc2ccc(Cl)c(Cl)c2)C1=N the results were Vc quorum ag-1 inactive and PfHsp40 yeast 0.
Screening Cc1nc2ncnn2c(C)c1Cc1c(Cl)cccc1Cl returned Sa RN4220 lethal 2, Mtb hypoxia rep 6, Vc quorum ag-1 94*, PfHsp40 yeast 11, ugtP null kill -4, CCHFV vOTU inh -2 and Vc quorum ag-2 18.
For CCOc1ccc(CNC(=O)Cn2c(=O)c3cccn3c3ccccc32)cc1 the results were Sa RN4220 lethal 3, Mtb hypoxia rep 15, Vc quorum ag-1 25*, PfHsp40 yeast -1, ugtP null kill 5, CCHFV vOTU inh 12 and Vc quorum ag-2 0.
Screening COc1ccc(N(CC(=O)NN=Cc2ccc(-c3ccc([N+](=O)[O-])cc3)o2)S(=O)(=O)c2ccc(C)cc2)cc1Cl returned Sa RN4220 lethal -11 and ugtP null kill -3.
Screening O=c1[nH]c(=O)n(Cc2ccccc2)c2nc(-c3ccco3)cc(C(F)(F)F)c12 returned Sa RN4220 lethal 12, Mtb hypoxia rep 9, Vc quorum ag-1 27*, PfHsp40 yeast -1, ugtP null kill 16 and CCHFV vOTU inh -9.
For Cc1ccc(C)c(S(=O)(=O)Nc2cc(SCC(=O)O)c(O)c3ccccc23)c1 the results were Sa RN4220 lethal 12, Mtb hypoxia rep 12, Vc quorum ag-1 0, PfHsp40 yeast 0 and ugtP null kill 3.
COc1cc(Br)cc(C=NNC(=O)Cc2ccc(C(F)(F)F)cc2[N+](=O)[O-])c1O was read as Sa RN4220 lethal -7, Mtb hypoxia rep 5 and ugtP null kill 3.
`Cn1cc(C(=O)OCC(=O)NC2CCCCC2)c2ccccc21` gave Sa RN4220 lethal 1, Mtb hypoxia rep 3, Vc quorum ag-1 1, PfHsp40 yeast -1, ugtP null kill -1 and CCHFV vOTU inh 3.
COc1ccc(C(O)=C2C(=O)C(=O)N(CCN(C)C)C2c2ccc(OC)c(OC)c2)c(C)c1 (stereo not given) was read as Sa RN4220 lethal 2, Mtb hypoxia rep 5 and ugtP null kill 0.
`COc1ccccc1N1CCN(N=Cc2cccc(OC)c2O)CC1` gave Sa RN4220 lethal 4, Mtb hypoxia rep 19 and ugtP null kill 5.
For CCOC(=O)C1CCCN(C(=O)c2cc3c(OC)c(OC)c(OC)cc3[nH]2)C1 (stereo not given) the results were Sa RN4220 lethal 4, Mtb hypoxia rep 6, Vc quorum ag-1 17*, PfHsp40 yeast -1, ugtP null kill 9, CCHFV vOTU inh 3 and Vc quorum ag-2 0.
